In PubChem BioAssay (NCI):
Compounds without any hit were thinned out: in the full panel of roughly 79,000, 15% have a hit. A number with no mark means an inactive call. The source made the active and inactive calls. No stated cut-off is given here; in the data, active means growth inhibition above about 70%; inactive means the rest. Where a SMILES comes first, the peptide text is derived from it. Bridges are numbered along the chain shown (N, C = ends). Roman numbers before positions name the chains, in order. [ ]: non-standard residue; d: D form. The star is where a group is joined. Quinoxaline2carbonyl = O=C(c1cnc2ccccc2n1)*; NMeV = CN[CH](C(=O)O)C(C)C; NMeC = CN[CH](CS)C(=O)O

Legend:
[1] = NCI Yeast Anticancer Drug Screen. Data for the rad50 strain (AID 155);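 further: 0% = growth of vehicle-only cultures of the same strain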; details: S. cerevisiae rad50 strain growth inhibition; at 50.0 µM; hits give high values
In short: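 Inhibition values express reduced yeast growth in compound-treated cultures relative to vehicle-treated controls.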

[2] = NCI Yeast Anticancer Drug Screen. Data for the mec2-1 strain (AID 157); details: S. cerevisiae mec2-1 strain, at 50.0 µM, hits give high values
In short: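 Cells of the genetically defined mec2-1 yeast strain are incubated with test compound. Inhibition of growth is calculated against vehicle-treated controls.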

[3] = NCI Yeast Anticancer Drug Screen. Data for the sgs1 mgt1 strain (AID 161);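 further: 0% = growth of cultures given vehicle only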; details: S. cerevisiae sgs1 mgt1 strain, at 50.0 µM, hits give high values
In short: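 Inhibition of yeast growth, normalised to vehicle-treated controls, is reported for a strain bearing genetic alterations in DNA damage repair.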

[4] = NCI Yeast Anticancer Drug Screen. Data for the cln2 rad14 strain (AID 165);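 further: 0% = growth equal to vehicle treated cultures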; details: S. cerevisiae cln2 rad14 strain, at 50.0 µM, hits give high values
In short: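 The screen exposed genetically defined yeast (cln2 rad14) to test compounds and scored growth inhibition relative to vehicle-treated controls.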

[5] = NCI Yeast Anticancer Drug Screen. Data for the bub3 strain (AID 167); details: S. cerevisiae bub3 mutant strain, at 50.0 µM, hits give high values
In short: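 Steps: expose the mutant yeast strain to compound; grow alongside vehicle-treated cultures; measure growth; express inhibition against the vehicle cultures.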

[6] = NCI Yeast Anticancer Drug Screen. Data for the mlh1 rad18 strain (AID 175); details: S. cerevisiae mlh1 rad18 strain growth inhibition; at 50.0 µM; hits give high values
In short: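 Compound-treated yeast growth, normalised to vehicle controls. Strain bears defined DNA repair mutations.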

Compound | growth inhibition [1] | growth inhibition [2] | growth inhibition [3] | growth inhibition [4] | growth inhibition [5] | growth inhibition [6]
CC(C)N=Cc1ccccc1O.CC(C)N=Cc1ccccc1O.[Ni] | 51.3% | 1.1% | 48.6% | -4.45% | 7.05% | 22.2%
NC(Cc1ccccc1)c1nn[nH]n1 (stereo not given) | -10.2% | -19.1% | -35.6% | -40.6% | -17.4% | -19.3%
COC(=O)CCSP(=S)(Oc1ccccc1)Oc1ccccc1 | -0.2% | 7.85% | 12.3% | 4.25% | 36.5% | 9.1%
[C-]#[O+].[C-]#[O+].[C-]#[O+].[C-]#[O+].[C-]#[O+].[C-]#[O+].[Fe].[Fe].c1ccc([P-]c2ccccc2[P-]c2ccccc2)cc1 (stereo not given) | 8.7% | 26.9% | -11.3% | 26.9% | 12.6% | 18.7%
O=P1(Oc2ccccc2)N(CCCl)CCN1c1ccccc1 (stereo not given) | -12.2% | -44.8% | 7.15% | 13.2% | 32.1% | -4.65%
O=c1ccc(=O)[nH][nH]1.[Mn] | 2.05% | 4.5% | -13.6% | 17.1% | 7.2% | -1.7%
CCCn1cc2c3c(cccc31)[C@H]1C[C@@H](C)CN(C)[C@@H]1C2 | 49.4% | 45.4% | 41% | 45.1% | 44% | 36.5%
CC1NC(=O)C(NC(=O)c2cnc3ccccc3n2)COC(=O)C(C(C)C)N(C)C(=O)C2CSSCC(C(=O)N(C)C(C(C)C)C(=O)OCC(NC(=O)c3cnc4ccccc4n3)C(=O)NC(C)C(=O)N2C)N(C)C1=O (stereo not given) (I: Quinoxaline2carbonyl-SA[NMeC][NMeV] / II: Quinoxaline2carbonyl-SA[NMeC][NMeV]; ester I:1-II:C, I:C-II:1; disulfide I:3-II:3; configuration not given here) | 87.3% (active) | 90.5% (active) | 90% (active) | 86.7% (active) | 88.2% (active) | 89.7% (active)
C=C1OC(OC)CC(N=[N+]=[N-])C1O (stereo not given) | -14.1% | -2.9% | -6.4% | -5.3% | 2.45% | -15.6%
Oc1ccc(Br)cc1 | 1.15% | -18.1% | -14.4% | -14.3% | -15.1% | -6.5%
OC1NC2CC3NC(O)C(O)NC3CC2NC1O (stereo not given) | -16.6% | -4.25% | 12.7% | 22.9% | 16.1% | 11.4%
C/C=C/C(C)C1(CCC)C(=O)NC(=O)NC1=O (stereo not given) | 0.35% | 2.6% | -3.8% | -37.2% | 8.5% | -3.8%
COc1ccc(CCl)cc1CCl | -24.2% | -62.8% | -7.25% | 5.85% | -26.4% | -43.7%
CN1C2CCC1CC(O)(c1ccc(Cl)cc1)C2 (stereo not given) | 26.1% | 16.4% | 16.6% | 16.1% | 30.4% | 28.1%
CC(C)(C(=O)c1ccccc1)N1CC1 | -0.65% | 2.8% | -4.75% | -10.6% | -23.6% | -8.25%
COC12CC3(C)C(C4=CC(=O)OC4)CCC3(O)C3CCC4=CC(=O)CCC4(CO1)C32 (stereo not given) | -1.85% | -10.2% | -11.4% | 15.8% | -16.9% | 6.6%
CCCCC(C(=O)NN)P(=O)(OCC)OCC (stereo not given) | -0.9% | -5.2% | 15.8% | -14.7% | -1.95% | 0.95%
C/C=C/C(=O)[O-].N.N.N.N.N.[Co+3].[O-][Cl+3]([O-])([O-])[O-] | -10.4% | -5.85% | -7.6% | 9.35% | -12.8% | -36.1%
O=[N+]([O-])c1cccc2ncccc12 | -2.95% | -14.4% | 18.4% | -6.55% | 17.7% | 9.3%
O=[N+]([O-])c1c(Cl)cc(Cl)c([N+](=O)[O-])c1Cl | 15.6% | 5.25% | 17.1% | 3.9% | 2.85% | 32.1%

Compound | growth inhibition [1] | growth inhibition [2] | growth inhibition [3] | growth inhibition [4] | growth inhibition [5] | growth inhibition [6]
CCOP(=O)(OCC)/C(C#N)=C/c1cnc(C)[nH]1 | -52.4% | 24% | -36% | 26.4% | 16.1% | -5.55%
C=CCNCC(O)c1ccccc1 (stereo not given) | 13.5% | -14.2% | -11.8% | 6.7% | 6.5% | 4.6%
O=[As](c1ccccc1)(c1ccccc1)c1ccc(Br)cc1 | 31.1% | 1.25% | 12.2% | 5.1% | 6.2% | 4.7%
COc1ccc(O)c2c(=O)c3c(OC)cc4c(c3oc12)[C@@H]1C=CO[C@@H]1O4 | 16.6% | -29.6% | 17.5% | -2.9% | -9.65% | 9.2%
c1cc2[se][se]c3c4cccc5[se][se]c(c(c1)c23)c54 | 1.05% | -8.7% | -26.8% | -3.95% | -1.8% | -31.1%
O=C1C=CC(=O)N1c1ccccc1Cl (tested in a mixture with another compound) | 20.2% | 4.15% | 20.5% | 4.2% | 21.2% | 6.7%
CN=c1ssc(/N=C(\SC)N(C)C)[n+]1C | -17.7% | -10.1% | -13.8% | -65.7% | -19.4% | 3.05%
c1ccc2c(c1)c1ccccc1c1n[se]nc21 | -4.7% | -1.5% | 2.75% | -6.25% | 7.55% | 11.9%
CCOP(=S)(OCC)Oc1ccc2c(c1)OC(=O)C1(Cl)C2(C)C2(Cl)C(=O)Oc3cc(OP(=S)(OCC)OCC)ccc3C12C (stereo not given) | 10.2% | 4.75% | 3.45% | 15.1% | 2.05% | 1.45%
Cc1cc(C)n(/C(N)=N/[N+](=O)[O-])n1 | -15.3% | -18.9% | 3.6% | 12.6% | 21.6% | 15.2%
N#Cc1ccc(/C=C/C(=O)O)cc1 | 17.2% | -10.4% | -9.15% | -60.2% | -9.9% | -4.3%
O=c1[nH]c(=O)[nH]c(=O)[nH]1 | 25.6% | -16.1% | -12.9% | -42.8% | 1.1% | 27.6%
CS(=N)(=O)CCC(N)C(=O)O (stereo not given) (tested in a mixture with another compound) | 4.7% | 21.2% | -12.8% | -1.95% | 17.8% | 2.1%
Cc1ccc([Se][Se]c2ccc(C)cc2)cc1 | 55.5% | 10.7% | 35.6% | 30.1% | 41% | 43%
COc1cc2c(cc1OC)[C@@H]1C(=O)c3ccc4c(c3O[C@@H]1CO2)C[C@H](C(C)C)O4 | -11.2% | -40.2% | -1.45% | -9.25% | -33.6% | 7.2%
Cc1ccc(-c2cc(C)n(C)[n+]2C)cc1 | 8.05% | 7.05% | 8.7% | -20.9% | 9.6% | -3.05%
CC1OC(O[C@@H]2C=C3CC[C@@H]4[C@H](CC[C@]5(C)[C@@H](c6ccc(=O)oc6)CC[C@]45O)[C@@]3(C)CC2)C(O)C(OC2OC(CO)C(O)C(O)C2O)C1O (stereo not given in full) | 25.7% | 5.65% | -1.6% | 10.8% | 14.1% | 8.6%
CC1CCC2C(C)C(=O)OC3OC4(C)CCC1C32OO4 (stereo not given) | -7.55% | 4.2% | -8.05% | 27.8% | 18.2% | 2.7%
Clc1ccc(N=P(c2ccccc2)(c2ccccc2)c2ccccc2)cc1.[Cl][Cd][Cl] | 95% (active) | 71% (active) | 81.8% (active) | 75.9% (active) | 64.2% | 69%
CC(C)CC1C(=O)NCCC(NC(=O)C(N)Cc2ccc(O)cc2)C(=O)NC(Cc2ccccc2)C(=O)NC(Cc2ccccc2)NC1=O (stereo not given) | -1.2% | -14.2% | -23.9% | 3.9% | -10.8% | -28.1%
